Reference: PubChem BioAssay (Tox21)
Inconclusive results are not listed. A call without a number means that no potency is given here. Activity calls are given as the source filed them. Calls come from the whole dose curve.

Molecular target: Progesterone receptor (Homo sapiens) (UniProt P06401)
Assay: qHTS assay to identify small molecule agonists of the progesterone receptor (PR) signaling pathway (AID 1346784); note: nearly all actives have a fitted effect of over 30% in size
Conditions: PR-UAS-bla HEK293T, beta-lactamase FRET ratio, 16 h; series mostly up to 92.4 µM; activation: at the top concentration
Description: U.S. Tox21 Program National Center for Advancing Translational Sciences [NCATS] NIH Chemical Genomics Center [NCGC] U.S. Environmental Protection Agency [EPA] National Institutes of Environmental Health Sciences [NIEHS] National Toxicology Program [NTP] U.S. Food and Drug Administration [FDA] […] Endocrine disrupting chemicals (EDCs) and their interactions with steroid hormone receptors like PR causes disruption of normal endocrine function. To identify the compounds that activate PR signaling, a PR-UAS-bla GripTite cell line i.e. PR-UAS-bla HEK 293T (Invitrogen, Carlsbad, CA, USA) containing a beta-lactamase reporter gene under the control of an Upstream Activator Sequence (UAS) was used to screen Tox21 10K compound library.
Tox21 Assay Protocol Summary: PR-UAS-bla HEK 293T cells were dispensed at 3,000 cells/5 uL of assay medium containing 2% charcoal stripped FBS per well into black wall/clear-bottom 1536-well plates using a Multidrop Combi (ThermoFisher Scientific, Waltham, MA) dispenser. After the assay plates were incubated at a 37C and 5% CO2 for 6hr, 23 nL of compounds dissolved in DMSO, positive controls or DMSO only was transferred to the assay plate by a Pintool station (Kalypsys, San Diego, CA). The plates were incubated at 37C and 5% CO2 for 16hr. Then 1 uL of LiveBLAzer B/G FRET substrate was added using a BioRAPTR FRD (Flying Reagent Dispenser, Aurora Discovery, San Diego, CA). After the plates were incubated at room temperature for 2 hours, fluorescence intensity was measured by an Envision plate reader (PerkinElmer, Shelton, CT).
Potency is the fitted concentration of half-maximal effect.

Chain of Progesterone receptor (Homo sapiens) (P06401 whole entry, looked up): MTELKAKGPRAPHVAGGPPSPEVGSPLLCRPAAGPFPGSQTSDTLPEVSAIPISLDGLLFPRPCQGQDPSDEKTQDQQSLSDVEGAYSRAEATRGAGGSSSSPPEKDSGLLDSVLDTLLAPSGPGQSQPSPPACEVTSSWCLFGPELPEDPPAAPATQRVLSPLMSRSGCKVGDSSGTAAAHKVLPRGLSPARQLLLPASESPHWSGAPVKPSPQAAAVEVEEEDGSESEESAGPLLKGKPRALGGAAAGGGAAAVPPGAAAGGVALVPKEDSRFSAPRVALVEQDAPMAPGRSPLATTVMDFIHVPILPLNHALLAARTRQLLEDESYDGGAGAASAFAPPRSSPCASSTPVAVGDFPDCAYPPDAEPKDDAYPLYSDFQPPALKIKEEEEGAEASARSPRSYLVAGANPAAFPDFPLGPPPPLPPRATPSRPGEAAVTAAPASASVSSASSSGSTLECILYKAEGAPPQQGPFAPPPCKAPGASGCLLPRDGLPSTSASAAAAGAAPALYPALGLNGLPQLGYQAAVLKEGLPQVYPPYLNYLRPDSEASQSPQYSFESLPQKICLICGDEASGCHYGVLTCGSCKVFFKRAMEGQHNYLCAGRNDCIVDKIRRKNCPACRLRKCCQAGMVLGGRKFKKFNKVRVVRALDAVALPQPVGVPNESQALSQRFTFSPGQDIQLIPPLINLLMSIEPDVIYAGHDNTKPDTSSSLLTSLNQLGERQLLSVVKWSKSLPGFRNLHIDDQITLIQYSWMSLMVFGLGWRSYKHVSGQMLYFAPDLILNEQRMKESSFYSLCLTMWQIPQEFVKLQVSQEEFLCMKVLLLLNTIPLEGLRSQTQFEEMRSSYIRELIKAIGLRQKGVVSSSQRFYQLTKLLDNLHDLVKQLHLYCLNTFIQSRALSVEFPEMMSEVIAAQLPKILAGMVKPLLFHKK

SMILES	Potency	activation
O=P(O)(O)CCCl	inactive	
c1ccc(NNc2ccccc2)cc1	inactive	
O=[N+]([O-])c1cccc2ccccc12	inactive	
C#CCOS(=O)OC1CCCCC1Oc1ccc(C(C)(C)C)cc1 (stereo not given)	inactive	
CNC(=O)Oc1cccc2c1OC(C)(C)O2	inactive	
CCOc1cc(Oc2ccc(C(F)(F)F)cc2Cl)ccc1[N+](=O)[O-]	inactive	
C#C[C@]1(O)CC[C@H]2[C@@H]3CCC4=CC(=O)CC[C@]4(C)[C@H]3CC[C@@]21C	24.3 nM (active)	
O=C(O)C(F)(F)C(F)(F)C(F)(F)C(F)(F)C(F)(F)C(F)(F)C(F)(F)F	inactive	
ClC1C(Cl)C(Cl)C(Cl)C(Cl)C1Cl (stereo not given)	inactive	
CC1(C)C(C=C(Cl)Cl)C1C(=O)OC(C#N)c1cccc(Oc2ccccc2)c1 (stereo not given)	inactive	
CCCCN(CC)c1c([N+](=O)[O-])cc(C(F)(F)F)cc1[N+](=O)[O-]	inactive	
N#Cc1cc(Br)c(O)c(Br)c1		6.48% (inactive)
Oc1cc(Cl)c(Cl)cc1Cl	inactive	
Nc1ccc(-c2ccc(N)c(N)c2)cc1N		1.14% (inactive)
CCOc1cc(C=O)ccc1O	inactive	
NCc1cccnc1	inactive	
C=CCc1ccc2c(c1)OCO2	inactive	
CCCCOCCOP(=O)(OCCOCCCC)OCCOCCCC	inactive	
CCN(CC)N=O	inactive	
COP(=O)(OC)OC	inactive	

SMILES	Potency	activation
Cc1c(COC(=O)[C@@H]2[C@H](/C=C(\Cl)C(F)(F)F)C2(C)C)cccc1-c1ccccc1	inactive	
CCOCN(C(=O)CCl)c1c(C)cccc1CC		12.5% (inactive)
CCC(C)(c1ccc(O)cc1)c1ccc(O)cc1	inactive	
C=CC(=O)OCCO	inactive	
CC(C)(c1cc(Cl)c(O)c(Cl)c1)c1cc(Cl)c(O)c(Cl)c1		-3.69% (inactive)
CCCCCCCCCCCOC(=O)c1ccccc1C(=O)OCCCCCCCCCCC	inactive	
COc1ccc(C(CN(C)C)C2(O)CCCCC2)cc1 (stereo not given)	inactive	
CCC(C)c1cc([N+](=O)[O-])cc([N+](=O)[O-])c1O (stereo not given)		-0.814% (inactive)
O=c1oc2ccccc2c(O)c1C(CC(O)c1ccc(-c2ccc(Br)cc2)cc1)c1ccccc1 (stereo not given)		2.94% [at 42.5 µM] (inactive)
COP(=S)(OC)Oc1cc(Cl)c(Cl)cc1Cl	inactive	
O=[N+]([O-])c1ccc(O)c([N+](=O)[O-])c1	inactive	
c1ccc(P(c2ccccc2)c2ccccc2)cc1	inactive	
CCOP(=S)(OCC)O/N=C(\C#N)c1ccccc1		6.62% [at 42.5 µM] (inactive)
OCC(O)CO		-3.89% (inactive)
CC(C)=CC1C(C(=O)OCc2coc(Cc3ccccc3)c2)C1(C)C (stereo not given)		0.417% (inactive)
CCC(CC)Nc1c([N+](=O)[O-])cc(C)c(C)c1[N+](=O)[O-]	inactive	
COC(=O)c1sccc1S(=O)(=O)NC(=O)Nc1nc(C)nc(OC)n1	inactive	
c1ccc(-c2cccc(-c3ccccc3)c2)cc1	inactive	
Nc1ccc(-c2ccccc2)cc1		3.02% (inactive)
O=C1C=CC(=O)C=C1	inactive	
